Test in all cases: NCI-60 one-dose screen, 48 h (100 = growth as untreated, 0 = no growth, -100 = all killed)
What all share (details): 10 µM

In assay [1] the test system is NCI-H23 lung.
The test system of assay [2] is NCI-H226 lung.
The subject of assay [3] is HOP-62 NSCLC.
Assay [4] has as its system NCI-H460 lung.
The subject of assay [5] is HOP-92 NSCLC.
Assay [6] relates to NCI-H522 lung.
Assay [7] relates to A549/ATCC NSCLC.
For assay [8], the system named is 786-0 renal.
The test system of assay [9] is COLO 205 colon.

Compounds without any hit were thinned out: in the full panel of roughly 83,000, 20% have a hit.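 Plates (96-well) were seeded with cells, treated with compound at one concentration, and incubated for 48 hours before percent growth was determined.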 Values without a mark were called inactive. The source made the active and inactive calls. The calls were made as follows: active = growth percent below 10; inactive = the rest.

In the case of `C[n+]1c2ccccc2nc2ccccc21`, the growth in assay [1] is -9.78% (active); in [2], 42.2%; in [3], -18.8% (active); in assay [4] it was 17.3%; in [5] it was -10.7% (active); in [6], -39.4% (active). Further, the growth in [7] was 24.1%; in assay [8], 10.9%; in assay [9], -25.3% (active).

For the compound `O=C(COc1cccc(/C=C2\CSc3ccccc3C2=O)c1)c1ccc(Cl)cc1`, the growth in [1] was -7.19% (active); in assay [2] it was 80.1%; in assay [3], 79.5%; in [4], 68.5%; in [5], 56.5%; in assay [6] it was -76.8% (active). Moreover, the growth in [7] was 40.6%; in assay [8], 80.3%; in assay [9], 96.2%.

Turning to `OC(CCN1CCCC1)(c1ccccc1)C1CCCCC1` (stereo not given), the growth in assay [1] is 103%; in [2], 94.3%; in [3], 120%; in assay [4], 110%; in assay [5], 115%; in [6], 102%. The growth in assay [7] is 104%; in assay [8], 100%; in [9], 117%.

As to `COc1ccc2c(c1)C(=O)/C(=C/c1cccc(OCC(=O)c3ccc([N+](=O)[O-])cc3)c1)CO2`, the growth was -15% (active) in [1]; 70.5% in assay [2]; 77% in assay [3]; 73.9% in assay [4]; 60.9% in assay [5]; -53.4% (active) in assay [6]. Further, the growth is 23.7% in assay [7], 82.8% in [8] and 98.4% in assay [9].

For the compound `COc1cc(C(=O)/C(C)=C/c2c[nH]c3ccccc23)cc(OC)c1OC`, the growth in assay [1] was 32.3%; in assay [2], 61.7%; in assay [3] it was 39.2%; in assay [4] it was 9.7% (active); in assay [5], 47.1%; in assay [6] it was -19.4% (active). The values for the growth in assay [7], in [8] and in assay [9] were 11.6%, 11% and -39.2% (active), respectively.

As to `CCC(C)[C@H](NC(C)=O)C(=O)N[C@@H](CCCNC(=N)N)C(=O)N[C@@H](CCCCN)C(=O)N[C@@H](CC1CCC(O)CC1)C(=O)NC(C(=O)N[C@@H](CCSC)C(=O)N[C@@H](CCCNC(=N)N)C(=O)N[C@@]1(C)CCC/C=C\CCC[C@@](C)(C(=O)NC(C(=O)N[C@@H](CCC(=O)O)C(=O)N[C@@H](CC(C)C)C(=O)N[C@H](C(=O)N[C@@H](CCC(=O)O)C(N)=O)C(C)C)[C@@H](C)O)NC(=O)[C@H](CCC(N)=O)NC(=O)[C@H](CC(C)C)NC(=O)[C@H](CC(C)C)NC1=O)[C@@H](C)O` (stereo not given in full), the growth in assay [1] is 106%; in assay [2] it was 108%; in assay [3] it was 108%; in [4], 103%; in assay [5] it was 103%; in assay [6], 102%. Also, the growth is 96.3% in [7], 98.7% in assay [8] and 89.9% in assay [9].

As for `COc1cc(Cc2cc(-c3ccccc3)n[nH]c2=O)cc(OC)c1OC`, the growth was 65.5% in assay [1]; 68.5% in assay [2]; 73% in assay [3]; 44.5% in [4]; 35.8% in assay [5]; 52.9% in assay [6]. The growth is 53.5% in assay [7], 74.3% in assay [8] and 56.3% in assay [9].

Take `O=S(=O)(Oc1ccc(-c2ccc3sccc3c2)cc1)c1ccc(F)cc1`: the growth in assay [1] is 87.6%; in [2] it was 94.5%; in assay [3], 111%; in [4], 103%; in [5], 105%; in assay [6], 87.7%. Besides, the growth in [7] is 94%; in assay [8], 96.3%; in assay [9], 111%.

With `Clc1ccc(/C=C2\CCCC3C2=Nc2ccccc2NC3c2ccc(Cl)cc2)cc1` (stereo not given), the growth is 83.3% in assay [1]; 100% in assay [2]; 122% in assay [3]; 94.3% in assay [4]; 60.6% in assay [5]; 20% in assay [6]. In addition, the growth in assay [7] is 78.5%; in [8], 114%; in assay [9] it was 68.2%.

As to `N#CC1=C(N)Oc2cc(N)ccc2C1c1cccnc1` (stereo not given), the growth was 92.1% in assay [1]; 101% in assay [2]; 92.7% in [3]; 97.5% in assay [4]; 111% in [5]; 75% in assay [6]. Further, the values for the growth in [7], in [8] and in assay [9] were 100%, 90.7% and 113%, respectively.

As to `CC(C)C[C@H](NC(=O)Cn1cccc(CNC(=O)c2ccccc2)c1=O)B(O)O`, the growth was 23.7% in assay [1]; -66% (active) in assay [2]; 5.64% (active) in assay [3]; 27.8% in [4]; -11.3% (active) in assay [5]; -9.79% (active) in assay [6]. For the same compound, the growth is 43.9% in assay [7], 29.5% in [8] and 30.6% in assay [9].

Take `COc1ccc(/C=C2\CCCC3=C2NC(N)=NC3c2ccc(OC)cc2)cc1` (stereo not given): the growth in [1] was 94.1%; in assay [2], 77.3%; in [3], 110%; in assay [4], 99.2%; in [5], 68.6%; in assay [6], 77.3%. In addition, the growth was 89.4% in [7], 106% in [8] and 112% in assay [9].

With `CCN(CC)CCOC(=O)c1cc(OCc2ccccc2)c(OCc2ccccc2)c(OCc2ccccc2)c1`, the growth in assay [1] was 58.6%; in assay [2], 73.6%; in [3] it was 62.4%; in assay [4] it was 12.4%; in assay [5], 40%; in [6], 45%. The growth in assay [7] was 42.5%; in assay [8] it was 52.1%; in assay [9], 62.1%.

In the case of `CCc1ccc(-c2ccc(-n3nc(C)c4c(N)nc(Cc5ccccc5)nc43)cc2)cc1`, the growth in assay [1] was 77.2%; in [2] it was 56.6%; in assay [3] it was 65.6%; in assay [4], 51.4%; in [5] it was 47.2%; in assay [6], 49.2%. The growth in assay [7] is 52.4%; in assay [8] it was 46.6%; in assay [9], 95.3%.

For the compound `Oc1ccc(/C=N/N=C2c3ccccc3-c3ccccc32)c(O)c1`, the growth was 70.2% in [1]; 60.5% in assay [2]; 82.3% in assay [3]; 83.2% in assay [4]; 79.5% in assay [5]; 74.5% in assay [6]. The growth was 54.8% in [7], 80.4% in [8] and 88% in [9].

Take `COc1cc(-c2nc3ccccc3o2)cc(CN2CCCCC2)c1O`: the growth in assay [1] was 22.1%; in assay [2], 78.8%; in [3], 49.7%; in assay [4], 31.7%; in [5], 103%; in assay [6], 65.9%. The growth is 34% in assay [7], 94.7% in [8] and 113% in [9].

As to `CC1CCCC(C(=O)O)C1C(=O)O` (stereo not given), the growth in assay [1] is 98.1%; in assay [2] it was 96.7%; in assay [3] it was 87.7%; in assay [4], 104%; in [5], 86.1%; in assay [6], 80.8%. Further, the values for the growth in [7], in assay [8] and in assay [9] were 78.3%, 94% and 102%, respectively.

As to `COc1cc2c(Nc3ccc(S(N)(=O)=O)cc3)ncnc2c(OC)c1OC`, the growth in assay [1] was 96.7%; in [2], 84.9%; in [3], 92.3%; in assay [4] it was 105%; in [5], 85.9%; in assay [6], 89.4%. Moreover, the growth is 102% in [7], 121% in [8] and 89.2% in [9].

For `COC(=O)C1(O)NC(=C(C#N)C#N)C(C#N)=C1C(=O)c1ccc(OC)c(OC)c1` (stereo not given), the growth in assay [1] is 103%; in assay [2], 93.6%; in assay [3], 96.1%; in [4], 100%; in assay [5] it was 90.3%; in assay [6] it was 90.3%. Besides, the growth in assay [7] was 91.9%; in assay [8], 101%; in assay [9], 120%.

Consider `O=C(CCNC(=O)c1nc(-c2ccccc2)n(-c2ccc(Cl)cc2)n1)NO`, for which the growth is 101% in [1]; 96.7% in assay [2]; 83.7% in [3]; 104% in [4]; 108% in [5]; 82.4% in assay [6]. In addition, the growth was 88.6% in assay [7], 96.2% in assay [8] and 94.8% in assay [9].
